Test results published in PubChem BioAssay AID1159580 (chemical genetic matrix, 2015).
Several values for one entry are separate records, joined by “and”; a condition that tells them apart may be missing. Equal entries are not always repeated. The campaign covered roughly 5,500 compounds. About 2,000 (36%) were called active. Not shown: some 18% with an inconclusive outcome. Rule as the data show it: active = normalized growth mostly below about 0.91 (no sharp cut-off); inconclusive = no clear call, values can overlap the other calls; inactive = mostly above about 0.92. The list shows a part of the results.

Experiment: chemical genetic growth profiling, strain panel (AID 1159580);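 also: tested at 20 µM; growth read once vehicle control cultures reached saturation at 30 °C; 1 = growth at the plate median or of vehicle wells; lower values mean less growth of the strain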
Details: S. cerevisiae deletion strains, growth OD

Measured: normalized growth

NCC(O)c1ccc(O)cc1 (stereo not given)
inactive: locus YAL013W, strain DEP1, active compounds read low 0.996 and 1.01 | locus YAL021C, strain ccr4, active compounds read low 1.01 | locus YAL026C, strain drs2, active compounds read low 1.01 | locus YAL030W, strain snc1, active compounds read low 0.997 | locus YAL040C, strain CLN3, active compounds read low 1 | locus YBL061C, strain skt5, active compounds read low 1.01 | locus YBR009C, strain hhf1, active compounds read low 0.995 | locus YBR021W, strain FUR4, active compounds read low 0.987 | locus YBR023C, strain chs3, active compounds read low 0.998 | locus YBR171W, strain sec66, active compounds read low 0.995 | locus YBR229C, strain ROT2, active compounds read low 0.977 | locus YBR231C, strain swc5, active compounds read low 1.02 | locus YBR279W, strain paf1, active compounds read low 1.02 | locus YCL011C, strain gbp2, active compounds read low 1.03 | locus YCL016C, strain dcc1, active compounds read low 1.03 | locus YCL029C, strain bik1, active compounds read low 0.966 | locus YCL061C, strain MRC1 (second series), active compounds read low 1.01 | locus YCL069W, strain vba3, active compounds read low 1 | locus YCR088W, strain abp1, active compounds read low 0.993 | locus YDL005C, strain med2, active compounds read low 0.998 | locus YDL035C, strain GPR1, active compounds read low 1.01 | locus YDL040C, strain nat1, active compounds read low 0.999 | locus YDL074C, strain BRE1, active compounds read low 1 | locus YDL101C, strain DUN1, active compounds read low 0.987 | locus YDL134C, strain PPH21, active compounds read low 0.996 | locus YDL185W, strain tfp1, active compounds read low 0.977 | locus YDL192W, strain arf1, active compounds read low 0.984 | locus YDR001C, strain nth1, active compounds read low 1.01 | locus YDR069C, strain doa4, active compounds read low 0.996 | locus YDR101C, strain arx1, active compounds read low 0.987 | locus YDR137W, strain rgp1, active compounds read low 1.02 | locus YDR150W, strain NUM1, active compounds read low 1.01 and 1 | locus YDR159W, strain sac3, active compounds read low 0.963 | locus YDR162C, strain NBP2, active compounds read low 0.999 | locus YDR195W, strain ref2 0.947 | locus YDR297W, strain sur2, active compounds read low 1.02 | locus YDR318W, strain mcm21, active compounds read low 0.963 | locus YDR334W, strain swr1, active compounds read low 1 | locus YDR335W, strain msn5, active compounds read low 1.01 | locus YDR363W, strain ESC2, active compounds read low 1 | locus YDR388W, active compounds read low 0.97 | locus YDR392W, strain spt3, active compounds read low 0.995 | locus YDR502C, strain sam2, active compounds read low 0.988 | locus YEL003W, strain gim4, active compounds read low 1.01 | locus YEL037C, strain rad23, active compounds read low 1.01 | locus YEL061C, strain CIN8 (second series), active compounds read low 0.999 | locus YEL061C, strain CIN8, active compounds read low 1 | locus YER002W, strain NOP16, active compounds read low 1 | locus YER015W, strain faa2, active compounds read low 1.01 | locus YER016W, strain bim1, active compounds read low 0.999 | locus YER110C, active compounds read low 0.976 | locus YER111C, strain swi4, active compounds read low 1.01 | locus YER155C, strain BEM2 (second series), active compounds read low 0.977 | locus YER155C, strain BEM2, active compounds read low 0.99 | locus YER167W, strain BCK2, active compounds read low 0.992 | locus YFR010W, strain ubp6, active compounds read low 0.998 | locus YGL078C, strain dbp3, active compounds read low 0.988 | locus YGL086W, strain mad1, active compounds read low 0.993 | locus YGL167C, strain pmr1, active compounds read low 0.997 | locus YGL173C, strain kem1, active compounds read low 1.01 | locus YGL227W, strain vid30, active compounds read low 0.995 | locus YGL240W, strain doc1, active compounds read low 0.985 | locus YGL248W, strain PDE1, active compounds read low 0.989 | locus YGL253W, strain hxk2, active compounds read low 1.03 | locus YGR078C, strain PAC10, active compounds read low 0.989 and 1.03 | locus YGR135W, strain pre9, active compounds read low 0.984 | locus YGR229C, strain SMI1, active compounds read low 1 and 1.01 | locus YGR252W, strain gcn5, active compounds read low 1.03 | locus YHR013C, strain ard1, active compounds read low 0.978 | locus YHR027C, strain rpn1, active compounds read low 1.01 | locus YHR030C, strain SLT2, active compounds read low 0.983 and 0.979 | locus YHR079C, strain IRE1 (second series), active compounds read low 0.975 | locus YHR079C, strain IRE1, active compounds read low 0.982 | locus YHR094C, strain hxt1, active compounds read low 0.986 | locus YHR129C, strain ARP1, active compounds read low 0.994 | locus YHR142W, strain chs7, active compounds read low 1.02 | locus YHR200W, strain rpn10, active compounds read low 0.98 | locus YIL066C, strain RNR3, active compounds read low 0.998 | locus YIL073C, strain SPO22, active compounds read low 0.986 | locus YIL125W, strain kgd1, active compounds read low 0.982 | locus YIR030C, strain dcg1, active compounds read low 0.983 | locus YJL092W, strain hpr5, active compounds read low 1.01 | locus YJL095W, strain BCK1 (second series), active compounds read low 1.01 | locus YJL095W, strain BCK1, active compounds read low 0.962 and 1 | locus YJL115W, strain asf1, active compounds read low 1.01 | locus YJL129C, strain trk1, active compounds read low 1.01 | locus YJL134W, strain LCB3, active compounds read low 0.995 | locus YJL154C, strain vps35, active compounds read low 0.99 | locus YJL164C, strain tpk1, active compounds read low 0.994 | locus YJL166W, strain qcr8, active compounds read low 0.999 | locus YJL168C, strain set2, active compounds read low 0.976 | locus YJL187C, strain SWE1 (second series), active compounds read low 0.988 | locus YJR043C, strain POL32, active compounds read low 0.994 | locus YJR066W, strain TOR1, active compounds read low 0.919 | locus YJR075W, strain HOC1, active compounds read low 0.993
